The values that follow come from PubChem BioAssay AID686978 (National Center for Advancing Translational Sciences (NCATS), 2013).

Out of some 420,000 compounds screened, about 64,000 (15%) were called active. Not shown: some 27% with an inconclusive outcome. Calls follow the shape of the dose curve; as a rule, active = well fitted inhibition curve with a large enough effect; inconclusive = small, poorly fitted or top-dose-only effect; inactive = flat fitted curve, though single readings scatter. The list is a sample of the results. A call without a number means that no potency is given here.
Potency is read from the fitted curve at half-maximal effect.

A short description of this assay: qHTS for Inhibitors of human tyrosyl-DNA phosphodiesterase 1 (TDP1): qHTS in cells in absence of CPT. Also: nearly all actives have a fitted effect of over 55% in size. Particulars: DT40 Tdp1-/- hTDP1 cells, no CPT, ATP luminescence, 48 h; activity change, negative = growth inhibition: at 46.2 µM (top of the series). Summed up: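 Growth of hTDP1-complemented DT40 Tdp1-knockout cells is measured by ATP luminescence after at least 48 hr compound exposure at 37 °C, with DMSO substituting for the 20 nM CPT used in the parallel screen.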
In general terms: In qHTS, concentration-response curves come from the screen itself.
Take `CCS(=O)(=O)Nc1ccc(C2=NN(C(C)=O)C(c3cccs3)C2)cc1` (stereo unspecified): the Potency was 5.8 µM (active).
Take `CN(CC(=O)O)C(=O)c1ccccc1`: the Potency result is “inactive”.
Consider `CCOc1ccc(-n2c(SCC(N)=O)nnc2-c2ccco2)cc1`, for which the Potency entry was “inactive”.
On to `CC1CN(C(=O)CCC(=O)NCc2cccnc2)c2ccccc2O1` (stereo unspecified), for which the Potency result is “inactive”.
For the compound `CC(N)=NCc1cccc(CN)c1`, the Potency entry was “inactive”.
Under `COc1ccc(C(=O)Nc2c(Cl)cc(Cl)cc2C(=O)N2CCC(C)CC2)cc1` stands “inactive”; under `Cc1cc(N/N=C/c2ccccc2F)c2ccccc2n1`, “inactive”; under `CCC(C)Sc1nc2c(cnn2-c2ccc(F)cc2)c(=O)[nH]1` (stereo unspecified), “inactive”.
Under `Cc1ccc(S(=O)(=O)N2CCN(C(=O)N3CCOCC3)CC2)c(C)c1` stands “inactive”; under `CC(C)C[C@H](NC(=O)NCCc1ccc(Cl)cc1)C(=O)O`, “inactive”.
Turning to `COc1ccccc1C1C(C(=O)N2CCCCC2)=C(C)Nc2nc3ccccc3n21` (stereo unspecified), the Potency result is “inactive”.
With `COc1ccc(CN2[C@@H](CC(=O)O)c3cc(F)ccc3S2(=O)=O)cc1` the entry was “inactive”.
Under `CSc1nc(-c2ccccc2)nc(C(Cl)Cl)n1` stands 2.31 µM (active); under `COc1cccc(CNC(=O)CCC2CCCN(C(=O)c3ccc(F)c(Cl)c3)C2)c1` (stereo unspecified), 18.4 µM (active).
Regarding `CSCC[C@H](NC(=O)N1CCn2c1nc1ccccc12)C(=O)NCc1ccc2c(c1)OCO2`, the Potency result was “inactive”.
In the case of `Cc1noc(C)c1C(=O)NCC1COc2ccccc2O1` (stereo unspecified), the Potency entry was “inactive”.
Under `COc1ccc(-c2nc(S(=O)(=O)c3ccccc3)c(N3CCCCC3)o2)cc1` stands 18.4 µM (active).
Regarding `CC1(C)c2[nH]c3ccccc3c2C[C@H]2C(=O)N(N)CC(=O)N21`, the Potency result is “inactive”.
Under `CC1CN(c2nc(Nc3ccccc3)nc(N)c2[N+](=O)[O-])CC(C)O1` (stereo unspecified) stands 14.6 µM (active); under `Cc1ccc(C)c(N2CCN(C(=O)CCCCCn3c(=S)[nH]c4ccc(N5CCOCC5)cc4c3=O)CC2)c1`, 2.91 µM (active); under `O=C(O)Cn1c(Cc2ccccc2)nc2ccccc21`, “inactive”.
In the case of `Cc1nn(-c2ccccc2)c2[nH]c(C(F)(F)F)cc(=O)c12`, the Potency entry is “inactive”.
`CCCc1ccc(C(=O)COC(=O)CN2C(=O)NC3(CCCCC3C)C2=O)cc1` (stereo unspecified): the Potency entry was “inactive”.
Take `CCOc1ccc(NC(=O)CC(Cc2ccc(Cl)cc2)C(=O)O)cc1` (stereo unspecified): the Potency result is “inactive”.
Under `CC1Cc2ccccc2N1S(=O)(=O)c1ccc(Cl)nc1` (stereo unspecified) stands “inactive”; under `O=C(CNC(=O)c1ccc(-c2ccccc2)cc1)OCc1ccc(Cl)cc1`, “inactive”.
As to `CN1C(=O)c2ccc(C(=O)Nc3ccc(Br)cn3)cc2C1=O`, the Potency result is “inactive”.
Turning to `CCCCN(C(=O)CSCC(=O)Nc1ccc(OC)cc1)c1c(N)n(CCC)c(=O)[nH]c1=O`, the Potency entry was “inactive”.
With `CCOc1ccc(/C(O)=C2/C(=O)C(=O)N(Cc3cccnc3)C2c2ccc(N(C)C)cc2)c(C)c1` (stereo unspecified) the entry was “inactive”; with `COc1cccc(S(=O)(=O)NCc2ccc(C(=O)NCc3ccccn3)cc2)c1`, 0.92 µM (active).
Consider `CCOC(=O)CC(=O)CSc1nc(-c2ccccc2)cc(-c2ccc(Cl)cc2)c1C#N`, for which the Potency entry was “inactive”.
For the compound `COc1ccc(/C=C2\N=C3CCCN3C2=O)cc1`, the Potency result is “inactive”.
With `c1cc(-n2cnnn2)ccc1NC1=NCCC1`, the Potency result is “inactive”.
With `O=C1c2ccncc2C(=O)N1C1CCCCC1` the entry was “inactive”; with `C#Cc1ccc([C@@H]2C=C(C(=O)O)O[C@H](OCCCCO)C2)cc1`, “inactive”.
Regarding `O=C(CSc1ccccc1)Nc1cc(Cl)ccc1Oc1ccccc1`, the Potency entry was “inactive”.
For `COC(=O)C(Cc1c[nH]c2ccccc12)NC(=O)CCNC(=O)c1ccco1` (stereo unspecified), the Potency entry is “inactive”.
With `CC(=O)Nc1cccc([N+](=O)[O-])c1` the entry was “inactive”.
For the compound `CC(C)(C)NCc1cc(Br)ccc1OC1CCCC1`, the Potency was 16.4 µM (active).
Turning to `CCOc1ccccc1C1CC(c2ccc(Cl)cc2)Nc2nc(N)nn21` (stereo unspecified), the Potency was 16.4 µM (active).
For the compound `Cc1nonc1OCCn1nnnc1N`, the Potency result was “inactive”.
In the case of `O=C(O)CSc1nccc2ccccc12`, the Potency result is “inactive”.
As to `CCC(C)Cn1c(O)cc2nn(-c3nc4ccccc4s3)c(=O)c-2c1C` (stereo unspecified), the Potency was 18.4 µM (active).
With `COC(C[C@@H]1O[C@@H]1C(=O)[C@H](C)OCc1ccccc1)OC` the entry was “inactive”; with `Cc1cc(NC(=O)CSc2nnc(-c3ccc(Cl)s3)o2)no1`, 16.4 µM (active).
For the compound `Cc1ccc(C(=O)OCC(=O)NC(=O)Cc2ccccc2)c(O)c1`, the Potency result is “inactive”.
Regarding `CC(C)NC(=S)NN=C1CCCCCCCCCCC1`, the Potency was 13 µM (active).
Turning to `COc1ccc(S(=O)(=O)N(CC(=O)NCc2ccco2)c2ccc(F)cc2)cc1`, the Potency entry was “inactive”.
Under `CCOC(=O)N1CCC(Nc2c(NCCN3CCN(c4cccc(Cl)c4)CC3)c(=O)c2=O)CC1` stands “inactive”; under `O=[N+]([O-])/C=C1\CCCCCN1`, “inactive”.
Under `COc1ccccc1CNC(=O)c1ccc(NC(=O)N2CC(C)Sc3ccccc32)cc1` (stereo unspecified) stands 23.1 µM (active).
For the compound `O=S(=O)(NCCSc1ccccn1)c1ccc(Cl)cc1`, the Potency result is “inactive”.
In the case of `COc1ccc(-c2cc(=O)oc3cc(OCC(=O)N(C)C4CCS(=O)(=O)C4)ccc23)cc1` (stereo unspecified), the Potency entry is “inactive”.
Under `CNC(=S)N1CCC(NC(=O)C(Cc2ccc(F)cc2)NC(C)=O)CC1` (stereo unspecified) stands “inactive”; under `Cn1c(=O)c2c(nc(NCCNC(=O)c3ccco3)n2Cc2ccccc2F)n(C)c1=O`, 18.4 µM (active); under `Nc1nonc1-c1noc(-c2ccc(Br)o2)n1`, “inactive”.
Regarding `Cc1cc(C)c(S(=O)(=O)N(C)CC(=O)NCC2CCCO2)c(C)c1` (stereo unspecified), the Potency result was “inactive”.
For the compound `O=C(O)c1ccc(Cn2cnc3c(=S)nc[nH]c32)cc1`, the Potency entry is “inactive”.
As to `COc1cc(/C(=C/c2ccccc2)c2ccccc2)c2c(c1)oc1ccccc12`, the Potency result was “inactive”.
As to `COc1ccc(NC(=O)COC(=O)Cn2c(C)nc3ccccc32)cc1OC`, the Potency result is “inactive”.
As for `O=C(CS(=O)(=O)Cc1ccccc1)NCC1CCCO1` (stereo unspecified), the Potency entry was “inactive”.
With `Cc1ccc(-c2csc3nnc(SCC(=O)NCc4ccco4)n23)cc1`, the Potency result was “inactive”.
As to `CCOc1ccc(NC(=O)CCNC(=O)c2ccc(Br)cc2)cc1`, the Potency entry was “inactive”.
With `COc1ccccc1NC(=O)C1=C(C)Nc2nc(SCC(=O)c3ccc(C)cc3)nn2C1c1ccccc1C` (stereo unspecified) the entry was “inactive”.
For the compound `Nc1ccc(-n2nncc2-c2ccco2)cc1`, the Potency entry was “inactive”.
For the compound `COc1cc(CN(C)Cc2nc3cc(C(F)(F)F)ccc3c(=O)[nH]2)ccc1OC(F)F`, the Potency is 18.4 µM (active).
